# PubChem BioAssay
# Values without a mark were called inactive. No rule for the calls is given here.
# Molecular target: Pantothenate synthetase (Mycobacterium tuberculosis (strain ATCC 25618 / H37Rv)) (UniProt P9WIL5)
# Assay: Recombinant Mtb pantothenate synthetase (PanC) inhibitors, coupled enzyme, confirmatory (AID 375);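 also: 0% = full reaction with vehicle and 100% = no enzyme background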
# Settings: coupled enzyme assay; at 10 µM, stronger effect = higher value
# Sequence of Pantothenate synthetase (Mycobacterium tuberculosis (strain ATCC 25618 / H37Rv)) (P9WIL5 whole entry, looked up): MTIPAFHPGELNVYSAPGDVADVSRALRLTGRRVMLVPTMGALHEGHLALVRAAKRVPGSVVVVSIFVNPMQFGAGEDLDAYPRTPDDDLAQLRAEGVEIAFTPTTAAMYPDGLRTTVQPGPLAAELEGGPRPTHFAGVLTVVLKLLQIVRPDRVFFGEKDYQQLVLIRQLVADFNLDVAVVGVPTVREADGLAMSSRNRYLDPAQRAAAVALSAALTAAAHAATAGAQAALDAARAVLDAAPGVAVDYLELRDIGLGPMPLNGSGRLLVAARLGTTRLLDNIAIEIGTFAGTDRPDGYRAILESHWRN
row,SMILES,inhibition [%]
1,Cc1oc(-c2ccccc2Cl)nc1CSCC(=O)N1CCCC1,1
2,Cn1c(=O)[nH]c(=O)c2c1nc(N(CCO)Cc1ccccc1)n2Cc1ccccc1Cl,4
3,CCC1CCCCN1CCNS(=O)(=O)c1ccc2c(c1)oc(=O)n2C (stereo not drawn),1
4,CC(=O)N1C(=O)C2(Nc3ccccc3N2)c2ccccc21,1
5,CC(C)c1ccc(NC(=O)C2CC(=O)N(C(C)C)C2)cc1 (stereo not drawn),5
6,O=c1c2c(-c3ccccc3)csc2nc2n1CCC2,0
7,Cc1ccccc1Cn1ccc(NC(=O)c2onc(C)c2Cl)n1,0
8,CCN(CC)CCCN(Cc1cc2cc(OC)ccc2[nH]c1=O)C(=O)Nc1ccccc1,9
9,COc1ccc(C2C(C(=O)N3CCCC3)c3cc(OC)c(OC)cc3C(=O)N2C)cc1 (stereo not drawn),0
10,COc1ccc(Nc2nc(OC)nc(N3CCN(c4ccc(OC)cc4)CC3)n2)cc1,1
11,COC(=O)c1cc(-c2c(C)nn(-c3ccccc3)c2C)n[nH]1,0
12,CC(C)(O)C#Cc1ccc(C(=O)N2CCN(C(=O)c3ccco3)CC2)cc1,0
13,COc1ccc(C(CNC(=O)c2ccc(OCC3CCCO3)cc2)N2CCOCC2)cc1 (stereo not drawn),0
14,COc1ccc(NC(=O)CC2Oc3ccccc3NC2=O)cc1 (stereo not drawn),0
15,COc1cccc(N2C(=O)N(c3ccccc3Cl)C3CS(=O)(=O)CC32)c1 (stereo not drawn),3
16,O=C(Nc1c(C(=O)NCc2ccco2)cnn1-c1ccccc1)c1ccc(F)cc1,2
17,O=c1c[n+]([O-])c2ccccc2n1OCc1ccccn1,4
18,Cc1occc1C(=O)Nc1cccnc1,16
19,N#Cc1ccccc1Cn1c(=O)n(Cc2ccc(C(=O)NCc3ccco3)cc2)c(=O)c2sccc21,9
20,CCn1c(=O)cc(SCC(=O)N2CCN(C3CCCCC3)CC2)c2ccccc21,2
21,COc1ccccc1C1(CC(=O)N2CCOCC2)CCOC(C(C)C)C1 (stereo not drawn),2
22,Fc1ccccc1Cn1nnc2c(-n3ccnc3)ncnc21,0
23,Cc1ccc(NC(=O)CSc2nnc(NC(=O)CN3CCOCC3)s2)cc1,5
